According to PubChem BioAssay (NCATS):
Where “and” joins values, the source holds several entries; their conditions need not be identical. Equal values may be shown once. Inconclusive results are not listed. Where a call stands in place of a potency, no number is given. Calls of active or inactive are those of the source. The call rests on the fitted dose curve; in most records, active means well fitted curve in the direction sought with a large enough effect; inconclusive means small, poorly fitted or top-dose-only effect, or another doubt; inactive means no such curve, though single readings can be large; an effect the other way counts as inactive or inconclusive.

What was measured:
[1] = qHTS assay for measurement of the activity of small molecule inhibitors on Zika virus induced Caspase-3 activity in human iPSC derived neural progenitor cells (hNPCs) (AID 1224857); conditions: hNPCs ZIKV-induced caspase-3/7, Caspase-Glo luminescence, 6 h; series mostly up to 45.7 µM; further: nearly all actives have a fitted effect of over 65% in size
How it was run: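 Quantitative HTS format: human iPSC neural progenitors, 1 h compound pretreatment, ZIKV 2 FFU/cell for 6 h at 37 C. Percent inhibition derived from luminescent caspase-3/7 signal between uninfected and infected controls.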

[2] = qHTS assay for measurement of the activity of small molecule inhibitors on Zika virus induced Caspase-3 activity in human astrocytoma cells (AID 1224859); conditions: SNB-19 ZIKV-induced caspase-3/7, luminescence, 6 h; series mostly up to 45.7 µM
How it was run: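 Readout is luminescence from Caspase-Glo 3/7 added after a 6 h ZIKV infection (2 FFU/cell) of compound-pretreated (1 h) SNB-19 cells; data expressed as % inhibition versus uninfected and infected wells.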

[3] = qHTS assay to identify small molecule inhibitors of chordoma cells - UCH-1 (AID 1259355); conditions: UCH-1 chordoma viability, CellTiter-Glo, 48 h, combination, with auranofin plus four topoisomerase inhibitors; series mostly up to 46.1 µM; further: nearly all actives have a fitted effect of over 55% in size; further: potency means the concentration at half of the fitted maximal effect
How it was run: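 Seed 800 cells per well; incubate overnight at 37 C, 5% CO2. Add test compounds (15 concentrations), then the auranofin–topoisomerase-agent combination. Incubate 48hr, add CellTiter-Glo, wait 30min, read luminescence.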

Row | SMILES | outcome [1] | outcome [2] | Potency [3]
1 | NCCNCCNCCN | inactive | inactive | inactive
2 | NC1CCN(c2cccc(Cl)n2)CC1 | inactive | inactive | inactive
3 | CN1CCCCC1CCN1c2ccccc2Sc2ccc(S(C)=O)cc21 (stereo unspecified) | inactive | inactive | inactive
4 | CCCc1c(OCCCCc2nn[nH]n2)ccc(C(C)=O)c1O | inactive | inactive | inactive
5 | CC(=O)Oc1ccc(C2(c3ccc(OC(C)=O)cc3)C(=O)Nc3ccccc32)cc1 | inactive | inactive | 3.55 µM (active) and 3.98 µM (active)
6 | CC1(C)OC(=O)NC1=O | inactive | inactive | inactive
7 | CC1=C(C/C=C(\C)CCC[C@H](C)CCC[C@H](C)CCCC(C)C)C(=O)c2ccccc2C1=O | inactive | inactive | inactive
8 | C[C@](N)(Cc1ccc(O)cc1)C(=O)O | inactive | inactive | inactive
9 | CCCCN1CCCC[C@H]1C(=O)Nc1c(C)cccc1C | inactive | inactive | inactive
10 | CCCCOC(=O)c1ccc(O)cc1 | inactive | inactive | inactive
11 | OCC(O)CN1CCN(c2ccccc2)CC1 (stereo unspecified) | inactive | inactive | inactive
12 | CCCCC/C(C=O)=C\c1ccccc1 | inactive | inactive | inactive
13 | CC(=O)Nc1ccc(/C=N/NC(N)=S)cc1 | inactive | inactive | inactive
14 | O=C(O)CC(O)C(=O)O (stereo unspecified) | inactive | inactive | inactive
15 | O=S(=O)(O)c1cc(I)c(O)c2ncccc12 | inactive | inactive | inactive
16 | NC(CSCC(=O)O)C(=O)O (stereo unspecified) | inactive | inactive | inactive
17 | O=C(O)COc1nn(Cc2ccccc2)c2ccccc12 | inactive | inactive | inactive
